Measured values as given in the supplement of paper PMC11732987, “Enantioselective OTUD7B fragment discovery through chemoproteomics screening and high-throughput optimisation” (Communications Chemistry, 2025).

Legend:
Test in all cases: log2 ratio of Biotin-Ahx-Ub-VS probe labelling (fragment/DMSO); higher = less target engagement (more negative = stronger competition), active = hit call of the paper (q ≤ 0.05, log2 ratio ≤ -1)
Conditions in all cases: compound concentration: 200 uM; treatment time: 3 h
[1] = target: USP34 (UniProt Q70CQ2)
Method in brief: (§1)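 HEK293T lysate (495 µg per sample, in Tris/CHAPS/IGEPAL buffer with protease inhibitors) was exposed in triplicate for 3 h to fragment at 200 µM or to vehicle, then to Biotin-Ahx-Ub-VS at 0.5 µM final for 1 h. Labelled DUBs were enriched on NeutrAvidin, digested with LysC and trypsin, and analysed by diaPASEF LC-MS/MS. Spectronaut label-free quantities were normalised to the global median, and values are average log2 ratios of fragment over vehicle from an unpaired t-test. Only proteins with ≥2 unique peptides were used.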

[2] = target: T1, USP36 (UniProt Q9P275)
T1 sequence (whole entry): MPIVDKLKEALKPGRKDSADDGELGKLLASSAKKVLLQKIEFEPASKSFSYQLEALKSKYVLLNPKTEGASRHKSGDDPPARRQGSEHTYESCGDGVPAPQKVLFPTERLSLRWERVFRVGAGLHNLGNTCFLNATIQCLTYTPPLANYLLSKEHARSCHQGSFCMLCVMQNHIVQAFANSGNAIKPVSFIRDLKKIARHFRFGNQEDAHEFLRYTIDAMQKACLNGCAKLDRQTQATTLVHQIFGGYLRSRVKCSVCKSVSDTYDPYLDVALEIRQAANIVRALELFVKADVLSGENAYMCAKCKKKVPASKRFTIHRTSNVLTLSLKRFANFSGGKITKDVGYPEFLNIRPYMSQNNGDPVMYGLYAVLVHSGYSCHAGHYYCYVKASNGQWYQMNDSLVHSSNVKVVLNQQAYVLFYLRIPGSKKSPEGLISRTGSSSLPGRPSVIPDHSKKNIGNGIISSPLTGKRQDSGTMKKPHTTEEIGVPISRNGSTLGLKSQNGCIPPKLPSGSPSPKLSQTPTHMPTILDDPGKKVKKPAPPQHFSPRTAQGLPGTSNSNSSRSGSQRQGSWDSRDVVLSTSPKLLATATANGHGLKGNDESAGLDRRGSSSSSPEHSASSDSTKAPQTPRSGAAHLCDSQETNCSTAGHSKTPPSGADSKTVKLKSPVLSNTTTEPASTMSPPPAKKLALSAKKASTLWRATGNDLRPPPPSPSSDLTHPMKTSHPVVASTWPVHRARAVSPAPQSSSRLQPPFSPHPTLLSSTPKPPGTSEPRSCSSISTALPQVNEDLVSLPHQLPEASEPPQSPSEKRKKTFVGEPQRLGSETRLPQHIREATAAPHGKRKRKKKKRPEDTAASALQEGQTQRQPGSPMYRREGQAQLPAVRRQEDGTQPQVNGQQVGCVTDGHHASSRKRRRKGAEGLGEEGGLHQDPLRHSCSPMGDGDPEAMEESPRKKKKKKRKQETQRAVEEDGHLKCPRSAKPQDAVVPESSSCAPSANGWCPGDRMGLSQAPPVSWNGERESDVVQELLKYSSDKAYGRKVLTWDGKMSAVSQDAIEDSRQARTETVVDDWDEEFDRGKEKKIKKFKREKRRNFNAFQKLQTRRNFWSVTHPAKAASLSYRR
Method in brief: as §1

[3] = target: T2, USP38 (UniProt Q8NB14)
T2 sequence (whole entry): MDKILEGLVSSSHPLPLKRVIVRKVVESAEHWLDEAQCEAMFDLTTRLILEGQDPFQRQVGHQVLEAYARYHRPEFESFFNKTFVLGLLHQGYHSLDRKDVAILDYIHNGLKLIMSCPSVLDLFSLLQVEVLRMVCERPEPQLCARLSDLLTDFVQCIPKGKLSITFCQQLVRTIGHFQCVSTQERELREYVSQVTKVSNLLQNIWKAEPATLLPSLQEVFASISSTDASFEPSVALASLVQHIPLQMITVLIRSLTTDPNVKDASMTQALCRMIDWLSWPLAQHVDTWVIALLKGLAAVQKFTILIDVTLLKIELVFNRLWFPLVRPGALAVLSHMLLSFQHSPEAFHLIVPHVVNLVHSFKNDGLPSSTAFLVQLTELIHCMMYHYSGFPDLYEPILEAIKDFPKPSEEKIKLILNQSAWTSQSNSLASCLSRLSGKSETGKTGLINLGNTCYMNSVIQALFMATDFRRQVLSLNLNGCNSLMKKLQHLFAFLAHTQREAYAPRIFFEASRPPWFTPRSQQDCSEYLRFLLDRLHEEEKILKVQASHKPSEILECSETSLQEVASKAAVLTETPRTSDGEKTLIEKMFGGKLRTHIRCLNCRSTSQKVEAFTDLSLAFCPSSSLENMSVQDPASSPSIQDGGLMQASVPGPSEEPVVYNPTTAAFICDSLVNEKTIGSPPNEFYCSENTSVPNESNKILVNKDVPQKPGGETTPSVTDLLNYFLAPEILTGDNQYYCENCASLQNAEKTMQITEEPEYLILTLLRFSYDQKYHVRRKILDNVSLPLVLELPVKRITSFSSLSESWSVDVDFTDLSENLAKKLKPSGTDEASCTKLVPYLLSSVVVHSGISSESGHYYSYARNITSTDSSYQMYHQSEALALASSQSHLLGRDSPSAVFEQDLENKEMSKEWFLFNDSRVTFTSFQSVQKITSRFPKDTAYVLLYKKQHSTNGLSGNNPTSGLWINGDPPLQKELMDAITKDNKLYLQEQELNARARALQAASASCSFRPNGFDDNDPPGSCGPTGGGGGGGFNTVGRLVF
Method in brief: as §1

[4] = target: T3, USP39 (UniProt Q53GS9)
T3 sequence (whole entry): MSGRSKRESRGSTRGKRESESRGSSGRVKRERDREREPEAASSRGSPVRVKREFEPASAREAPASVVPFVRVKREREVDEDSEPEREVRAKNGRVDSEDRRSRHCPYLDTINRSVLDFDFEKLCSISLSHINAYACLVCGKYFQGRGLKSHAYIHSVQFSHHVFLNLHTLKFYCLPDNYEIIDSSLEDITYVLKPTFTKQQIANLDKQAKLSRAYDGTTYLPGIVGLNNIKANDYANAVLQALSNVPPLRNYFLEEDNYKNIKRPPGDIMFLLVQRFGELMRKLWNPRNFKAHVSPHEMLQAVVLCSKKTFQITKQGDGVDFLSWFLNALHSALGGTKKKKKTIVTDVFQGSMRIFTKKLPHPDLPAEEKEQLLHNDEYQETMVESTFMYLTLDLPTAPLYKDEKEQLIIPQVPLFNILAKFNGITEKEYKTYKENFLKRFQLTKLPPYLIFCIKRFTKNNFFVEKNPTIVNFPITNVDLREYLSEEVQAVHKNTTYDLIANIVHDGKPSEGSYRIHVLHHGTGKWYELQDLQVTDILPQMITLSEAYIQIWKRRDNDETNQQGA
Method in brief: as §1

[5] = target: T4, USP4 (UniProt Q13107)
T4 sequence (whole entry): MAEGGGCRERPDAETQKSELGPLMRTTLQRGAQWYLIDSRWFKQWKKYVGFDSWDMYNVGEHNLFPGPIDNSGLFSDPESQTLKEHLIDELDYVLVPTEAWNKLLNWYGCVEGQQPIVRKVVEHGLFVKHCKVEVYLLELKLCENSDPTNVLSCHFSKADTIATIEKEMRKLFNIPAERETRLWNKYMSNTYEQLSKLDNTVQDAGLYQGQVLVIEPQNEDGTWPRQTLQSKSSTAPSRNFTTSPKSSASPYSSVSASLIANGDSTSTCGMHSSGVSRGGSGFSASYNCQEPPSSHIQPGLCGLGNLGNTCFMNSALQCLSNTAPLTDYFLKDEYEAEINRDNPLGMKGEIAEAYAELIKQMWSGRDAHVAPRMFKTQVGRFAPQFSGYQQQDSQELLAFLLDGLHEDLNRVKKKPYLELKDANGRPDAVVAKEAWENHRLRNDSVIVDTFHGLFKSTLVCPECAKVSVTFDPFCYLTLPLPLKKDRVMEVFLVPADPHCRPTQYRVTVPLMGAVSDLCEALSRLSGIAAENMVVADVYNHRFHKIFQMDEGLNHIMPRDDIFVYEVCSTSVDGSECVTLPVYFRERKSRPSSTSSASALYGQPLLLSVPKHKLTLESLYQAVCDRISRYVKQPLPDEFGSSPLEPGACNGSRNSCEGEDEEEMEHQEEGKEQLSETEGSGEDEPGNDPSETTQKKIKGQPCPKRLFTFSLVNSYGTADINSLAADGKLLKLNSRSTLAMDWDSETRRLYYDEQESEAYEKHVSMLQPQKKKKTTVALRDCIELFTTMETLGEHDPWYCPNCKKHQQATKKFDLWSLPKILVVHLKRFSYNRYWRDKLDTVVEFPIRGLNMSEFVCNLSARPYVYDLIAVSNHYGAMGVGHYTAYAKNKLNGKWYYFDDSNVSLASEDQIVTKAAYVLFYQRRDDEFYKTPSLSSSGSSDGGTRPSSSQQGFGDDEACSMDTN
Method in brief: as §1

Measured: log2 ratio of Biotin-Ahx-Ub-VS probe labelling

Chain of USP34 (Q70CQ2 whole entry, the tested form may be a part): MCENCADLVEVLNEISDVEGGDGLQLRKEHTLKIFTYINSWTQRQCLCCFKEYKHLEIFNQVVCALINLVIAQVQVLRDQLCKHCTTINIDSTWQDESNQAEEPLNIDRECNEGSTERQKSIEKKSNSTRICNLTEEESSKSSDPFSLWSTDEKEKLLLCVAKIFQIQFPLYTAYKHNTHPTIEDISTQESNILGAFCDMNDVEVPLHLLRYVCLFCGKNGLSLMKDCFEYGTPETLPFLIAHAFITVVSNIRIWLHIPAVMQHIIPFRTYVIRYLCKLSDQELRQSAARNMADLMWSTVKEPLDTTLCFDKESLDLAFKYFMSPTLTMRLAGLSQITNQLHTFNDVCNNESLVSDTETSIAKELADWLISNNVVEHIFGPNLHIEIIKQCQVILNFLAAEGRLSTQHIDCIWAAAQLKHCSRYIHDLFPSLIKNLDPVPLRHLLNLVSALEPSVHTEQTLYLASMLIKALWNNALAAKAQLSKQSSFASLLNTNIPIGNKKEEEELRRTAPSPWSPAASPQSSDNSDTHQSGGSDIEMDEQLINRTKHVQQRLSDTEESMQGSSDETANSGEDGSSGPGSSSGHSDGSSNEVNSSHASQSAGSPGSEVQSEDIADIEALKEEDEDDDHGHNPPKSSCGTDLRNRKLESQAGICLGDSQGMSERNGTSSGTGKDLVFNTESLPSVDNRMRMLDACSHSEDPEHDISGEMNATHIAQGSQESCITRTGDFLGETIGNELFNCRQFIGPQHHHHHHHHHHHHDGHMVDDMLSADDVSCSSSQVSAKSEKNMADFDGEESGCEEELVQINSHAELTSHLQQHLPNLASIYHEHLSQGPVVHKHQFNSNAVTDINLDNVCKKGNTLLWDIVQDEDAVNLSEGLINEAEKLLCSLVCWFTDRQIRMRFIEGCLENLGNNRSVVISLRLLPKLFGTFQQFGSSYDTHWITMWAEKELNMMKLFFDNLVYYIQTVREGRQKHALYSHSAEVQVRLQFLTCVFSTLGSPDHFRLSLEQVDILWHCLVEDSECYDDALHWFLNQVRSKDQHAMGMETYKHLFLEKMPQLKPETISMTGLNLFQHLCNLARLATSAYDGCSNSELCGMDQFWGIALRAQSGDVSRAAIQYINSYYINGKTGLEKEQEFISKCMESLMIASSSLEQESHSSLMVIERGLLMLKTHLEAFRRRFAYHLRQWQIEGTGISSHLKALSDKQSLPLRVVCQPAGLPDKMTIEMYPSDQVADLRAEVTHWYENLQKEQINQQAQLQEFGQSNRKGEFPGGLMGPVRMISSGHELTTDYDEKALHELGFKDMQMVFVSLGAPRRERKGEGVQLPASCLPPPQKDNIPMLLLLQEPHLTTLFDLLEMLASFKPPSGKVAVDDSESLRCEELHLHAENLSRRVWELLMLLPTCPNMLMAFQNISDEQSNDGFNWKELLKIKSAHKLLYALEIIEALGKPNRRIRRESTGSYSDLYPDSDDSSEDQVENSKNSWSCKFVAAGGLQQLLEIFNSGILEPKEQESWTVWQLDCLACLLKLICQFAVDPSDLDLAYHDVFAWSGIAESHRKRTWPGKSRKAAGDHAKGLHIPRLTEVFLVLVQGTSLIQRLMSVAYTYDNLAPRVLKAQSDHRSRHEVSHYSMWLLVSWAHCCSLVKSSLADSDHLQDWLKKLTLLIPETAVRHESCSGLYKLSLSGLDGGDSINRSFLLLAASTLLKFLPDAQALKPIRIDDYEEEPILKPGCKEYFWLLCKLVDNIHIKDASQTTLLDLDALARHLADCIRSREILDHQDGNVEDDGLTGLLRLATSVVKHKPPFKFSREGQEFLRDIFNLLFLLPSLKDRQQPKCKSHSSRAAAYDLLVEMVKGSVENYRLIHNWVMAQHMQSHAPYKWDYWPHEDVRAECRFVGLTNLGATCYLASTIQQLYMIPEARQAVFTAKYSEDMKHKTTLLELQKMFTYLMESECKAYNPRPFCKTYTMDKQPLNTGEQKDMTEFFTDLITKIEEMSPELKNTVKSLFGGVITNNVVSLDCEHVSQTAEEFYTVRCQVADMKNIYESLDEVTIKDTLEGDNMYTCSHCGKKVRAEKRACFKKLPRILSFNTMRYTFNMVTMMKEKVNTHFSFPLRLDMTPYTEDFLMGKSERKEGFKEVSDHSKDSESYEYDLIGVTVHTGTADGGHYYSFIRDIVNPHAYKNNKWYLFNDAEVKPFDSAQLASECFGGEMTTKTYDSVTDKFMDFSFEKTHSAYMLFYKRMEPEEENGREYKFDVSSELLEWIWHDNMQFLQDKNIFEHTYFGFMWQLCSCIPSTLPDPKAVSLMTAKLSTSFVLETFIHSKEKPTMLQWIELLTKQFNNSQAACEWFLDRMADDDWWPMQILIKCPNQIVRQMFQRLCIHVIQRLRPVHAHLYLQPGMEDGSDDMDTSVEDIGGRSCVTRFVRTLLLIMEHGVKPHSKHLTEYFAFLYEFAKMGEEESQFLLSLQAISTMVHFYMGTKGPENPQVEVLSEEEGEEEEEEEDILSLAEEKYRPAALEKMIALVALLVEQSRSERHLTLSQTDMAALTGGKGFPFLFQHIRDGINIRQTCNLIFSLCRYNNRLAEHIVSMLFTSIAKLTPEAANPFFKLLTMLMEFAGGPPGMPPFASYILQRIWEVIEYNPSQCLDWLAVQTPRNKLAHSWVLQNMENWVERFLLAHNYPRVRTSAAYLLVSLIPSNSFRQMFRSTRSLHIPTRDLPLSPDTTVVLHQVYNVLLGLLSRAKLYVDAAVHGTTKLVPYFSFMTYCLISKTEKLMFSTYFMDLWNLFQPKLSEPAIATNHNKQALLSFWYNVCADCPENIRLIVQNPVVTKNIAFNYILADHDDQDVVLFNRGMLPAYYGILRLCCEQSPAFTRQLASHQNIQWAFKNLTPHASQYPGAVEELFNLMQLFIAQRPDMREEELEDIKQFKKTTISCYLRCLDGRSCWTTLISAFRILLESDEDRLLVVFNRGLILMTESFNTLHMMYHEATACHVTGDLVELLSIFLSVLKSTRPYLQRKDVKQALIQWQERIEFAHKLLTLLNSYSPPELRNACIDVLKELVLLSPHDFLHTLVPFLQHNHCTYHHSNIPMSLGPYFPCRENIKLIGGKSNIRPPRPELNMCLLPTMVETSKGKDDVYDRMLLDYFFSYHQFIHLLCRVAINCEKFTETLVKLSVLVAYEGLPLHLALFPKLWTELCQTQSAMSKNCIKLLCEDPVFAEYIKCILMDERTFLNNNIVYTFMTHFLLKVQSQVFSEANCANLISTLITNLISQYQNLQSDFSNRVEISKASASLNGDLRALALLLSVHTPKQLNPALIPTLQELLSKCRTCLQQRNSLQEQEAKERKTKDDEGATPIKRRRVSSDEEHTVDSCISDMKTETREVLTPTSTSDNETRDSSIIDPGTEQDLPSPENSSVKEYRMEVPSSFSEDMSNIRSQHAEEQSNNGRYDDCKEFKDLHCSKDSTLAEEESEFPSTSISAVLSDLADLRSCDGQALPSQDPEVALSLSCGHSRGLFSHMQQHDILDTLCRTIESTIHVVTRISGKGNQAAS

C[C@H]1CN(C(=O)CCl)CCN1C(=O)c1cnn(C)c1.Cl
inactive: [1] -0.052 | [2] -0.171 | [3] -0.0453 | [4] 0.0473 | [5] -0.115
